# Whole data set: some 2,900 compounds, median “NF-kB SEAP reporter activity, fold change vs agonist alone” near 0.99, cut for the highest 2% near 2.6. Only a selection was taken, and the highest values are over-represented in it overall.
# Legend:
# RAW-Dual [1] = assay: NF-kB SEAP reporter activity, fold change vs agonist alone; higher = enhanced NF-kB activity
# Summary of the method: (§1)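 Supernatant from RAW-Dual macrophages was read after 20 hours for IRF by QuantiLuc luminescence and for NF-κB by QuantiBlue absorbance at 620 nm. The cells (50,000 cells/well in DMEM, 384-well plates, 37 °C, 5% CO2) had received 50 nL of library stock by pin tool and, 1 h later, a PRR agonist. Reporter activity is expressed relative to agonist-alone wells as fold change, and wells were flagged cytotoxic if IncuCyte confluency was under 70% of agonist controls in both mask sets.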
# RAW-Dual [2] = assay: NF-kB SEAP reporter activity, fold change vs agonist alone; cytotoxicity flag (confluency mask): not cytotoxic; library stock concentration (final ~1000-fold dilution): 10 mM; higher = enhanced NF-kB activity
# Summary of the method: as §1
# RAW-Dual [3] = assay: NF-kB SEAP reporter activity, fold change vs agonist alone; cytotoxicity flag (confluency mask): cytotoxic (confluency <70% of control); library stock concentration (final ~1000-fold dilution): 10 mM; higher = enhanced NF-kB activity
# Summary of the method: as §1
# RAW-Dual [4] = assay: NF-kB SEAP reporter activity, fold change vs agonist alone; cytotoxicity flag (confluency mask): not cytotoxic; library stock concentration (final ~1000-fold dilution): 10 mM water; higher = enhanced NF-kB activity
# Summary of the method: as §1
# [5] = library stock concentration (final ~1000-fold dilution): 10 mM, cytotoxicity flag (confluency mask): not cytotoxic, agonist: Imiquimod (TLR7) […]
# [6] = library stock concentration (final ~1000-fold dilution): 10 mM, cytotoxicity flag (confluency mask): not cytotoxic, agonist: MPLA (TLR4) […]
# [7] = agonist: ODN 1826 (TLR9) 0.5 ug/mL
# [8] = agonist: Pam2CSK4 (TLR2/6) 0.1 ug/mL
# [9] = agonist: Pam3CSK4 (TLR2/1) 0.1 ug/mL
# [10] = library stock concentration (final ~1000-fold dilution): 10 mM, cytotoxicity flag (confluency mask): cytotoxic (confluency <70% of control), agonist: Imiquimod (TLR7) […]
# [11] = library stock concentration (final ~1000-fold dilution): 10 mM, cytotoxicity flag (confluency mask): cytotoxic (confluency <70% of control), agonist: MPLA (TLR4) […]
# [12] = library stock concentration (final ~1000-fold dilution): 10 mM water, cytotoxicity flag (confluency mask): not cytotoxic, agonist: Imiquimod (TLR7) […]
# [13] = library stock concentration (final ~1000-fold dilution): 10 mM water, cytotoxicity flag (confluency mask): not cytotoxic, agonist: MPLA (TLR4) […]
smiles,measurement,setting,value
CC1CCC/C=C/C2CC(O)CC2C(O)/C=C/C(=O)O1 (stereo not drawn),NF-kB SEAP reporter activity,RAW-Dual [1]; [5],1.48
same,NF-kB SEAP reporter activity,RAW-Dual [1]; [6],0.636
same,NF-kB SEAP reporter activity,RAW-Dual [2]; agonist: LPS (TLR4) 0.1 ug/mL,0.305
same,NF-kB SEAP reporter activity,RAW-Dual [2]; [7],0.297
same,NF-kB SEAP reporter activity,RAW-Dual [2]; [8],0.209
same,NF-kB SEAP reporter activity,RAW-Dual [2]; [9],0.469
O=C(O)CCCc1ccc(N(CCCl)CCCl)cc1,NF-kB SEAP reporter activity,RAW-Dual [1]; [5],0.998
same,NF-kB SEAP reporter activity,RAW-Dual [1]; [6],1
same,NF-kB SEAP reporter activity,RAW-Dual [2]; agonist: LPS (TLR4) 0.1 ug/mL,0.89
same,NF-kB SEAP reporter activity,RAW-Dual [2]; [7],1.04
same,NF-kB SEAP reporter activity,RAW-Dual [2]; [8],1.21
same,NF-kB SEAP reporter activity,RAW-Dual [2]; [9],1.24
Cn1c(CCCCCCC(=O)NO)nc2cc(N(CCCl)CCCl)ccc21,NF-kB SEAP reporter activity,RAW-Dual [1]; [10],1.62
same,NF-kB SEAP reporter activity,RAW-Dual [1]; [11],2.33
same,NF-kB SEAP reporter activity,RAW-Dual [3]; agonist: LPS (TLR4) 0.1 ug/mL,3.35
same,NF-kB SEAP reporter activity,RAW-Dual [3]; [7],1.5
same,NF-kB SEAP reporter activity,RAW-Dual [3]; [8],1.55
same,NF-kB SEAP reporter activity,RAW-Dual [3]; [9],1.91
Cl.O=C(O)Cc1c[nH]cn1,NF-kB SEAP reporter activity,RAW-Dual [1]; [5],0.935
same,NF-kB SEAP reporter activity,RAW-Dual [1]; [6],1.05
same,NF-kB SEAP reporter activity,RAW-Dual [2]; agonist: LPS (TLR4) 0.1 ug/mL,1.34
same,NF-kB SEAP reporter activity,RAW-Dual [2]; [7],0.991
same,NF-kB SEAP reporter activity,RAW-Dual [2]; [8],0.973
same,NF-kB SEAP reporter activity,RAW-Dual [2]; [9],0.728
CNC1C(O)C(OC2C(N)CC(N)C(OC3OC(C(C)O)C(O)C(O)C3N)C2O)OCC1(C)O.O=S(=O)(O)O.O=S(=O)(O)O (stereo not drawn),NF-kB SEAP reporter activity,RAW-Dual [1]; [12],0.947
same,NF-kB SEAP reporter activity,RAW-Dual [1]; [13],1.07
same,NF-kB SEAP reporter activity,RAW-Dual [4]; agonist: LPS (TLR4) 0.1 ug/mL,1.15
same,NF-kB SEAP reporter activity,RAW-Dual [4]; [7],1.26
same,NF-kB SEAP reporter activity,RAW-Dual [4]; [8],1.15
same,NF-kB SEAP reporter activity,RAW-Dual [4]; [9],1.12
CC12NC(Cc3ccccc31)c1ccccc12.O=C(O)/C=C\C(=O)O (stereo not drawn),NF-kB SEAP reporter activity,RAW-Dual [1]; [5],1.16
same,NF-kB SEAP reporter activity,RAW-Dual [1]; [6],1.1
same,NF-kB SEAP reporter activity,RAW-Dual [2]; agonist: LPS (TLR4) 0.1 ug/mL,1.25
same,NF-kB SEAP reporter activity,RAW-Dual [2]; [7],0.851
same,NF-kB SEAP reporter activity,RAW-Dual [2]; [8],1.13
same,NF-kB SEAP reporter activity,RAW-Dual [2]; [9],1.15
COc1cc(C)[nH]c(=O)c1CNC(=O)c1c(C)n(C(C)C2CCN(CC(F)(F)F)CC2)c2ccccc12 (stereo not drawn),NF-kB SEAP reporter activity,RAW-Dual [1]; [5],0.35
same,NF-kB SEAP reporter activity,RAW-Dual [1]; [6],0.914
same,NF-kB SEAP reporter activity,RAW-Dual [2]; agonist: LPS (TLR4) 0.1 ug/mL,0.78
same,NF-kB SEAP reporter activity,RAW-Dual [2]; [7],0.953
same,NF-kB SEAP reporter activity,RAW-Dual [2]; [8],0.647
same,NF-kB SEAP reporter activity,RAW-Dual [2]; [9],0.74
CC(N)C(=O)NC(CO)C(=O)NC(C(=O)NC(C(=O)NC(C(=O)NC(CC(N)=O)C(=O)NC(Cc1ccc(O)cc1)C(=O)NC(C(N)=O)C(C)O)C(C)O)C(C)O)C(C)O (stereo not drawn),NF-kB SEAP reporter activity,RAW-Dual [1]; [12],0.968
same,NF-kB SEAP reporter activity,RAW-Dual [1]; [13],1.05
same,NF-kB SEAP reporter activity,RAW-Dual [4]; agonist: LPS (TLR4) 0.1 ug/mL,1.17
same,NF-kB SEAP reporter activity,RAW-Dual [4]; [7],1.25
same,NF-kB SEAP reporter activity,RAW-Dual [4]; [8],1.16
same,NF-kB SEAP reporter activity,RAW-Dual [4]; [9],1.06
C=C(C)C1Cc2c(ccc3c2OC2COc4cc(OC)c(OC)cc4C2C3=O)O1 (stereo not drawn),NF-kB SEAP reporter activity,RAW-Dual [1]; [5],1.87
same,NF-kB SEAP reporter activity,RAW-Dual [1]; [6],1.85
same,NF-kB SEAP reporter activity,RAW-Dual [2]; agonist: LPS (TLR4) 0.1 ug/mL,3.13
same,NF-kB SEAP reporter activity,RAW-Dual [2]; [7],2.36
same,NF-kB SEAP reporter activity,RAW-Dual [2]; [8],1.27
same,NF-kB SEAP reporter activity,RAW-Dual [2]; [9],1.45
CCC1=CC2CN3CCc4c([nH]c5ccccc45)C(C(=O)OC)(C2)C13 (stereo not drawn),NF-kB SEAP reporter activity,RAW-Dual [1]; [5],1.03
same,NF-kB SEAP reporter activity,RAW-Dual [1]; [6],1.11
same,NF-kB SEAP reporter activity,RAW-Dual [2]; agonist: LPS (TLR4) 0.1 ug/mL,1.04
same,NF-kB SEAP reporter activity,RAW-Dual [2]; [7],1.06
same,NF-kB SEAP reporter activity,RAW-Dual [2]; [8],0.935
same,NF-kB SEAP reporter activity,RAW-Dual [2]; [9],1.03
COC1=CC2C3Cc4ccc(OC)c(O)c4C2(CCN3C)CC1=O.Cl (stereo not drawn),NF-kB SEAP reporter activity,RAW-Dual [1]; [5],0.858
same,NF-kB SEAP reporter activity,RAW-Dual [1]; [6],0.999
same,NF-kB SEAP reporter activity,RAW-Dual [2]; agonist: LPS (TLR4) 0.1 ug/mL,0.877
same,NF-kB SEAP reporter activity,RAW-Dual [2]; [7],0.884
same,NF-kB SEAP reporter activity,RAW-Dual [2]; [8],1.16
same,NF-kB SEAP reporter activity,RAW-Dual [2]; [9],1.09
CN1C2CC(OC(=O)C(CO)c3ccccc3)CC1C1OC12 (stereo not drawn),NF-kB SEAP reporter activity,RAW-Dual [1]; [5],0.917
same,NF-kB SEAP reporter activity,RAW-Dual [1]; [6],1.04
same,NF-kB SEAP reporter activity,RAW-Dual [2]; agonist: LPS (TLR4) 0.1 ug/mL,1.23
same,NF-kB SEAP reporter activity,RAW-Dual [2]; [7],1.02
same,NF-kB SEAP reporter activity,RAW-Dual [2]; [8],1.11
same,NF-kB SEAP reporter activity,RAW-Dual [2]; [9],1.58
CN1Cc2c(ccc3c2OCO3)C2C(O)Cc3cc4c(cc3C21)OCO4 (stereo not drawn),NF-kB SEAP reporter activity,RAW-Dual [1]; [10],1.6
same,NF-kB SEAP reporter activity,RAW-Dual [1]; [11],1.66
same,NF-kB SEAP reporter activity,RAW-Dual [3]; agonist: LPS (TLR4) 0.1 ug/mL,2.16
same,NF-kB SEAP reporter activity,RAW-Dual [3]; [7],1.75
same,NF-kB SEAP reporter activity,RAW-Dual [3]; [8],1.42
same,NF-kB SEAP reporter activity,RAW-Dual [3]; [9],2.18
